According to ChEMBL document CHEMBL1961873, “Compounds: GSK PKIS; Assays: Nanosyn kinase panel” (2012):

Tests used:
[1] = biological target: T1, Serine/threonine-protein kinase Nek9 (Homo sapiens) (UniProt Q8TD19); details: at 1 µM;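 also: each value is a mean percent inhibition of NEK9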
T1 sequence (whole entry): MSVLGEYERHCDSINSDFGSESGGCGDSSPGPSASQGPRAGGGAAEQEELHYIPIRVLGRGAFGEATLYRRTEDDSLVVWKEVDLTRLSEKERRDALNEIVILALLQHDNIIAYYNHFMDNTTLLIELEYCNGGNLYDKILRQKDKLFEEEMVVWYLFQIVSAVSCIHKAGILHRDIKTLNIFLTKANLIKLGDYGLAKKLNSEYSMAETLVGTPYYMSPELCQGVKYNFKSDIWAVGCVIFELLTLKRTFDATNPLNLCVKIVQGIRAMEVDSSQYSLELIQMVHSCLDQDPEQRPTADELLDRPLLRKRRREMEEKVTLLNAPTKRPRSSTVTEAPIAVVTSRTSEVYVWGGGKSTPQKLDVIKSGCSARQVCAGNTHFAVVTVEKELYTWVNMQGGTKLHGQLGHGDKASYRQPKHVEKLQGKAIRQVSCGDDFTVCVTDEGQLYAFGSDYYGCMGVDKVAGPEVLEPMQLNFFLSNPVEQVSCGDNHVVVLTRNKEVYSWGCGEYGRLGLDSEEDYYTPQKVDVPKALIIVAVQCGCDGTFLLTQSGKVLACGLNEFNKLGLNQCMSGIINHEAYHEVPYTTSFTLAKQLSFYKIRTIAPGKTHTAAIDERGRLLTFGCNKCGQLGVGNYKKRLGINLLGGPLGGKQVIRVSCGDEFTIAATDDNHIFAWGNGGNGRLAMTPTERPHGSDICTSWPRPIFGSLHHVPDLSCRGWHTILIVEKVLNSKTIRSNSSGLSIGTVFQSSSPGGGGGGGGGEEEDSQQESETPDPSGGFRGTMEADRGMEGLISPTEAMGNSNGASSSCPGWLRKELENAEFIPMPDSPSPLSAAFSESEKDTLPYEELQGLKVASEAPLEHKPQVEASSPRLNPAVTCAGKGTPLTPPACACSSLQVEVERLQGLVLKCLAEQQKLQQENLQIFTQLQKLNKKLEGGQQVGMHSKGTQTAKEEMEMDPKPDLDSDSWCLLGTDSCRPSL

[2] = biological target: Serine/threonine-protein kinase PLK1 (Homo sapiens) (UniProt P53350); details: at 0.1 µM
Chain of Serine/threonine-protein kinase PLK1 (Homo sapiens) (P53350 whole entry): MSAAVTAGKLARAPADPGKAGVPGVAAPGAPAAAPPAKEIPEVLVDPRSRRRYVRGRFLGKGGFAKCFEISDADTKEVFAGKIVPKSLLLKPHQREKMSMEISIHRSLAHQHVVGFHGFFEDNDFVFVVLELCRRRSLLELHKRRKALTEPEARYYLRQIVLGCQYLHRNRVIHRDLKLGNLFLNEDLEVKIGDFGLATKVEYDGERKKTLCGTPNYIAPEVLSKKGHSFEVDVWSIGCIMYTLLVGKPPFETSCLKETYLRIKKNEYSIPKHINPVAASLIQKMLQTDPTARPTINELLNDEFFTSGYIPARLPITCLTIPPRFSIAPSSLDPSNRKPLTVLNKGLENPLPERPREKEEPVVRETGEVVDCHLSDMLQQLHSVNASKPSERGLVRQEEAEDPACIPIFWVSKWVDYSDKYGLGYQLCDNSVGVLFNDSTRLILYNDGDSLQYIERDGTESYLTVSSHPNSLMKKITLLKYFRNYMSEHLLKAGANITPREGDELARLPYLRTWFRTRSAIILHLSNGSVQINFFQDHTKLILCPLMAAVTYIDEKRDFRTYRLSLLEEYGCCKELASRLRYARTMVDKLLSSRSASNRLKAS

[3] = biological target: Serine/threonine-protein kinase PLK1 (Homo sapiens) (UniProt P53350); details: at 1 µM
[4] = biological target: T2, Dual specificity protein kinase TTK (Homo sapiens) (UniProt P33981); details: at 0.1 µM
T2 sequence (whole entry): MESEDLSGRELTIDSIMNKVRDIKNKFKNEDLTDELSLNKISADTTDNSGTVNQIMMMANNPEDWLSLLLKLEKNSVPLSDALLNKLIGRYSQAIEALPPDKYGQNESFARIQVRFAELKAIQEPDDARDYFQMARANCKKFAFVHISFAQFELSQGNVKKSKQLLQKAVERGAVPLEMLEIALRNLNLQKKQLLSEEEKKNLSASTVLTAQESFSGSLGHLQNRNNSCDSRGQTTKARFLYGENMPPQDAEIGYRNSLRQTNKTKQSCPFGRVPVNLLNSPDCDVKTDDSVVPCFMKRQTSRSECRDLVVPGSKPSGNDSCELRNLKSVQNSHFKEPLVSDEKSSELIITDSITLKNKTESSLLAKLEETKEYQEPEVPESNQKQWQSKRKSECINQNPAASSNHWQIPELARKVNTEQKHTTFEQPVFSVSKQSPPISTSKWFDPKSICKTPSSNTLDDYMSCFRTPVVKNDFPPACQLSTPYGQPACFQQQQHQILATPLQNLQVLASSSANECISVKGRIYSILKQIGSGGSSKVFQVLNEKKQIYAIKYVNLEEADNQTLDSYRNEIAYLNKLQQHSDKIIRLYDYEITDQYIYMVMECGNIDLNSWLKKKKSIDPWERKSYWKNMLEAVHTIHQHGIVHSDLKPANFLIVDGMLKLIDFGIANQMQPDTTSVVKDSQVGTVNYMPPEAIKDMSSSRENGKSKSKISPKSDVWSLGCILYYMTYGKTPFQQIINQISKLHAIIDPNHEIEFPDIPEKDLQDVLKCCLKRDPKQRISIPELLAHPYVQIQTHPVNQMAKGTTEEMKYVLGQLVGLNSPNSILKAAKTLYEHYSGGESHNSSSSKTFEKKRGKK

[5] = system: T3, Receptor-type tyrosine-protein kinase FLT3 (Homo sapiens), P36888 [D835Y]; details: at 1 µM
T3 sequence (whole entry): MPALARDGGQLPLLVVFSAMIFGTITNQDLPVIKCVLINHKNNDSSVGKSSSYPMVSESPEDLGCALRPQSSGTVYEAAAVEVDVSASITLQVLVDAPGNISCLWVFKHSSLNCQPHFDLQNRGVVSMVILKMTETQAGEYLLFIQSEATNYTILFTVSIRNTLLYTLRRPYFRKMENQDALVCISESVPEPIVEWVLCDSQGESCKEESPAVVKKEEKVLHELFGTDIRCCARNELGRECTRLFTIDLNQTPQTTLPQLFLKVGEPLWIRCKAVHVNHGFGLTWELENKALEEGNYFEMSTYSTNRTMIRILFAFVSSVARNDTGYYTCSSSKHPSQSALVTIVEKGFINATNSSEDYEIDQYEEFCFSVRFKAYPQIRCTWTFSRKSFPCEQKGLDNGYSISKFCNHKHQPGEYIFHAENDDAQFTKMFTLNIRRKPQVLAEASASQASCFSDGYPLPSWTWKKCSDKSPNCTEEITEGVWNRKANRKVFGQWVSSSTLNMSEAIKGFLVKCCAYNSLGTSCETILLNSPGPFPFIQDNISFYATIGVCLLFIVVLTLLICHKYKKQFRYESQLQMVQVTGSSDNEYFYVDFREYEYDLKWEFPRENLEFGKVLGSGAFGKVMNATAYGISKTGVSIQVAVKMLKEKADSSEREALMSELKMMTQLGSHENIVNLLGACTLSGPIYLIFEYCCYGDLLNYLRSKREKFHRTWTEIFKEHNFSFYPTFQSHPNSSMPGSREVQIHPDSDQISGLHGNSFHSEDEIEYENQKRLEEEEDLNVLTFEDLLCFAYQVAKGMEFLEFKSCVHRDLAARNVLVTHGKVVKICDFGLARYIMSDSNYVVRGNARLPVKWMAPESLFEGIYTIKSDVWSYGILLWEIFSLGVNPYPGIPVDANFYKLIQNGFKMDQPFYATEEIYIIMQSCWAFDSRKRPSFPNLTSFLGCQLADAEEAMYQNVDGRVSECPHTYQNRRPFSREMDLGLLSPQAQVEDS

[6] = biological target: Vascular endothelial growth factor receptor 3 (Homo sapiens) (UniProt P35916); details: at 0.1 µM
[7] = biological target: Vascular endothelial growth factor receptor 3 (Homo sapiens) (UniProt P35916); details: at 1 µM
[8] = biological target: Macrophage colony-stimulating factor 1 receptor (Homo sapiens) (UniProt P07333); details: at 0.1 µM
[9] = biological target: Macrophage colony-stimulating factor 1 receptor (Homo sapiens) (UniProt P07333); details: at 1 µM
[10] = biological target: Tyrosine-protein kinase Fyn (Homo sapiens) (UniProt P06241); details: at 0.1 µM
Chain of Tyrosine-protein kinase Fyn (Homo sapiens) (P06241 2-537 limits assumed): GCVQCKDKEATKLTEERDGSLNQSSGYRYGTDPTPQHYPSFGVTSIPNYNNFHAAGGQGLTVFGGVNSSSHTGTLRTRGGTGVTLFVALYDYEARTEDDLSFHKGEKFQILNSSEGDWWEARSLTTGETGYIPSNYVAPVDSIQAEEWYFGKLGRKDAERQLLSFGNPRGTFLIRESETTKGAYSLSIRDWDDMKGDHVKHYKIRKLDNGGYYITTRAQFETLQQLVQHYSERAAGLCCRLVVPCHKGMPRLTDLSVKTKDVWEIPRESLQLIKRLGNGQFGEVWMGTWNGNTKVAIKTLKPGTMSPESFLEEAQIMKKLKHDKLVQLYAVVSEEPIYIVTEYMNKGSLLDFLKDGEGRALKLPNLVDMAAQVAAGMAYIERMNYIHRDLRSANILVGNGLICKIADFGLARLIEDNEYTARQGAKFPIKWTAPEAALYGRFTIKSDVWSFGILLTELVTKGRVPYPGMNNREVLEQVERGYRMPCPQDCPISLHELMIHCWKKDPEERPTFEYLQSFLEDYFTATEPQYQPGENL

[11] = biological target: Tyrosine-protein kinase Fyn (Homo sapiens) (UniProt P06241); details: at 1 µM
[12] = biological target: Tyrosine-protein kinase HCK (Homo sapiens) (UniProt P08631); details: at 0.1 µM
Chain of Tyrosine-protein kinase HCK (Homo sapiens) (P08631 2-526 limits assumed): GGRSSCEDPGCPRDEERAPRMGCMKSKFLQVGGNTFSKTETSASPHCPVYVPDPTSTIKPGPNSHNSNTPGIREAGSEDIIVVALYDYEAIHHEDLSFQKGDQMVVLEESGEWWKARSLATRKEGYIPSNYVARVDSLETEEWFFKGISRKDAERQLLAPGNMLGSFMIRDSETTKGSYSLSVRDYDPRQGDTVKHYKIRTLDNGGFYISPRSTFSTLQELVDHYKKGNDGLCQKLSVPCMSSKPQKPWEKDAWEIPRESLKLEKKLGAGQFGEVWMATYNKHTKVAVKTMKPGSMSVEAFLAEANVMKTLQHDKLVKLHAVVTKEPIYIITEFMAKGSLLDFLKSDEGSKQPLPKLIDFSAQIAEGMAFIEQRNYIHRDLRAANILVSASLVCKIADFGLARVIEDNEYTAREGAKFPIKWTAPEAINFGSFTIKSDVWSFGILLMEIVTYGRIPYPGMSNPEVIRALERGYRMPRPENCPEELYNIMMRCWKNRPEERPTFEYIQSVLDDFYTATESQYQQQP

[13] = biological target: Tyrosine-protein kinase HCK (Homo sapiens) (UniProt P08631); details: at 1 µM
[14] = biological target: Insulin-like growth factor 1 receptor (Homo sapiens) (UniProt P08069); details: at 0.1 µM
Chain of Insulin-like growth factor 1 receptor (Homo sapiens) (P08069 31-736 limits assumed): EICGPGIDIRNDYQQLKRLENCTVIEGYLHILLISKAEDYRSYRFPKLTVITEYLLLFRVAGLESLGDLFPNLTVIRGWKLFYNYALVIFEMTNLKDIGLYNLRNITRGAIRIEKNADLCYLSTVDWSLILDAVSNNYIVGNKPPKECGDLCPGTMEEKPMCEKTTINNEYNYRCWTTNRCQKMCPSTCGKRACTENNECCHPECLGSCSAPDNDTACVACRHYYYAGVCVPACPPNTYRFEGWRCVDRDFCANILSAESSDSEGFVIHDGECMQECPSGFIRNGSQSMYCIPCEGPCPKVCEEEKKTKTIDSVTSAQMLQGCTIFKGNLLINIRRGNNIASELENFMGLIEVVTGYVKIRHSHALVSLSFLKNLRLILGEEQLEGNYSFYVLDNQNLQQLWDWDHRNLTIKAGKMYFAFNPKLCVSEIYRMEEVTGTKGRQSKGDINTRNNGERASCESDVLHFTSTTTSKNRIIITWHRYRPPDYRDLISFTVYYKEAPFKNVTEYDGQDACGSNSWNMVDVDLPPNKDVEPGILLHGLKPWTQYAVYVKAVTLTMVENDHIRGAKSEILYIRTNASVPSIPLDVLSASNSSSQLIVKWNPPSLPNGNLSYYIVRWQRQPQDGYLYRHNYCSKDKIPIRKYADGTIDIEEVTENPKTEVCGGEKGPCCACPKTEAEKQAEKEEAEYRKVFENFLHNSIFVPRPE
Chain of Insulin-like growth factor 1 receptor (Homo sapiens) (P08069 741-1367 limits assumed): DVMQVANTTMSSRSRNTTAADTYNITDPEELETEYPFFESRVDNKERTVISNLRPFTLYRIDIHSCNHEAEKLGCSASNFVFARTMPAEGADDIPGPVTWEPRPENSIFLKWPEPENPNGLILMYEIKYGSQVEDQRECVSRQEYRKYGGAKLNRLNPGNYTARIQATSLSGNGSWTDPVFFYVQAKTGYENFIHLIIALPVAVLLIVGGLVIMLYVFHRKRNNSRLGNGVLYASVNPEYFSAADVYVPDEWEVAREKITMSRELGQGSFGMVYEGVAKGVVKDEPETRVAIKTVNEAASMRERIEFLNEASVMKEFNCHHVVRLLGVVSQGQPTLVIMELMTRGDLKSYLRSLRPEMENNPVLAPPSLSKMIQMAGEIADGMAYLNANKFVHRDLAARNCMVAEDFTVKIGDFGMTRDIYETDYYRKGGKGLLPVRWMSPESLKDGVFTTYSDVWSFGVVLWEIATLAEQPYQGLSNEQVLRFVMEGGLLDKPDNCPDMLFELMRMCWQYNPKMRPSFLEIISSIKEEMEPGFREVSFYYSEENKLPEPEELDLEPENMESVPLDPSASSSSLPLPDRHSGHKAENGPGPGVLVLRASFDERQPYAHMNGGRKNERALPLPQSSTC

[15] = biological target: Insulin-like growth factor 1 receptor (Homo sapiens) (UniProt P08069); details: at 1 µM
[16] = biological target: Insulin receptor (Homo sapiens) (UniProt P06213); details: at 0.1 µM
[17] = biological target: Insulin receptor (Homo sapiens) (UniProt P06213); details: at 1 µM
[18] = biological target: Insulin receptor-related protein (Homo sapiens) (UniProt P14616); details: at 0.1 µM
Chain of Insulin receptor-related protein (Homo sapiens) (P14616 27-742 limits assumed): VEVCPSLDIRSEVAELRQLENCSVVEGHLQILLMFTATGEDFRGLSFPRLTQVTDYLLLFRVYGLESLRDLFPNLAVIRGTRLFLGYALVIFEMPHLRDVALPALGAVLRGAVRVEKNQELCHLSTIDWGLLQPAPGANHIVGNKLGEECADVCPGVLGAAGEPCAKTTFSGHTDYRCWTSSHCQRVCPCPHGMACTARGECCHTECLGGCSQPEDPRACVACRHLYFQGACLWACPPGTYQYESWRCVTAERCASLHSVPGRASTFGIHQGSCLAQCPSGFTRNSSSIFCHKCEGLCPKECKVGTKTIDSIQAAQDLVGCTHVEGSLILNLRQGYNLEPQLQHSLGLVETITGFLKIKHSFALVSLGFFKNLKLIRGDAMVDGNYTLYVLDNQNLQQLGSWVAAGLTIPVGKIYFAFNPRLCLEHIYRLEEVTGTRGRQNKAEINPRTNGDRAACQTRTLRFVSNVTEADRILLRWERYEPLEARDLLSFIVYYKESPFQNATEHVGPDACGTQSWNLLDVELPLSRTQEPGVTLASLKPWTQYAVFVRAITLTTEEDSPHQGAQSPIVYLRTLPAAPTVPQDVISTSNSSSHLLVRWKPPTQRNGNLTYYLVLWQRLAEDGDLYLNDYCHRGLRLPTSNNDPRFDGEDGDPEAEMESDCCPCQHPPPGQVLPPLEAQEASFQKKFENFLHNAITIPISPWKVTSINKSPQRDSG
Chain of Insulin receptor-related protein (Homo sapiens) (P14616 747-1297 limits assumed): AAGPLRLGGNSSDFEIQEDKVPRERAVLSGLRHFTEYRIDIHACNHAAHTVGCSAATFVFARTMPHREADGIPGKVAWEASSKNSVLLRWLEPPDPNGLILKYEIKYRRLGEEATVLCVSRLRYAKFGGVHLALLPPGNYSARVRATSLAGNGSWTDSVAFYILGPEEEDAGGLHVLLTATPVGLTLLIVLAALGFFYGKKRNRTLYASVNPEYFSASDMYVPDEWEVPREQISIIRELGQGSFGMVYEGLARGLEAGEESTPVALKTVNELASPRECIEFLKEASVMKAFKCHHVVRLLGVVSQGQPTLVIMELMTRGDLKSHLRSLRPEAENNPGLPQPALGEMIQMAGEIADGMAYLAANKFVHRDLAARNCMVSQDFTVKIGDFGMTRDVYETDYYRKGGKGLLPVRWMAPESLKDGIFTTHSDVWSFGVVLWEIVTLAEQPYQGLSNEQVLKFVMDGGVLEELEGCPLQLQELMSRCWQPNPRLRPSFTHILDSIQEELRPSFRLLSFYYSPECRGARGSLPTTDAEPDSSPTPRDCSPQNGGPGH

[19] = biological target: Insulin receptor-related protein (Homo sapiens) (UniProt P14616); details: at 1 µM
[20] = biological target: T4, Tyrosine-protein kinase ITK/TSK (Homo sapiens) (UniProt Q08881); details: at 0.1 µM;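 also: mean percent inhibition of ITK from the GSK PKIS screen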
T4 sequence (whole entry): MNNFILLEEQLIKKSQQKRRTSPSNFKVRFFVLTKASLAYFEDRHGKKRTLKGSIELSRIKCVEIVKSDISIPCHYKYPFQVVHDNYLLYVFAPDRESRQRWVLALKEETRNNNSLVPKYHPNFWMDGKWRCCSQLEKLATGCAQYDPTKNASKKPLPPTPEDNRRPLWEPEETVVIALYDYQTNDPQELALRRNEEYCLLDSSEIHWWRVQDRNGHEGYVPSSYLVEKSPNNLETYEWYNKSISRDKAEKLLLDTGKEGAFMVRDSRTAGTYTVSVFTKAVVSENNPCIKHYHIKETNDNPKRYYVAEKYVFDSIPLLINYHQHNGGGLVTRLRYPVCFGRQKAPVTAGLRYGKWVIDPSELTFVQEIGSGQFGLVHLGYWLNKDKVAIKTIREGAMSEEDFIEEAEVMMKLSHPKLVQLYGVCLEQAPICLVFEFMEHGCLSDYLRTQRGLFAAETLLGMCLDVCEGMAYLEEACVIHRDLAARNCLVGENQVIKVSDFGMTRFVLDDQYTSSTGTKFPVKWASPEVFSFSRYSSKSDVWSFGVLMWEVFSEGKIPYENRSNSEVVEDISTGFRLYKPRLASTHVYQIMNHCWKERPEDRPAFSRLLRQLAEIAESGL

Compound | inhibition [1] [%] | inhibition [2] [%] | inhibition [3] [%] | inhibition [4] [%] | inhibition [5] [%] | inhibition [6] [%] | inhibition [7] [%] | inhibition [8] [%] | inhibition [9] [%] | inhibition [10] [%] | inhibition [11] [%] | inhibition [12] [%] | inhibition [13] [%] | inhibition [14] [%] | inhibition [15] [%] | inhibition [16] [%] | inhibition [17] [%] | inhibition [18] [%] | inhibition [19] [%] | inhibition [20] [%]
FC(F)(F)c1cccc(Nc2nccc(-c3cnn4nc(-c5ccccc5)ccc34)n2)c1 | 8.66 | 2.06 | -0.34 | 3.1 | 26.7 | -0.18 | 6.91 | -2.73 | 16.4 | 0.72 | 7.18 | 1.72 | 6.11 | -1.86 | -1.43 | -2.61 | 1.45 | 0.93 | 0.27 | -0.41
C/C(Nc1ccc(S(N)(=O)=O)cc1)=C1/C(=O)Nc2ccccc21 | 1.67 | -0.74 | -0.72 | 8.06 | 46.8 | 7.83 | 32.9 | 12.1 | 50.6 | 1.2 | 2.57 | -0.82 | 6.24 | 0.12 | 9.94 | 2.85 | 12.7 | -2.56 | -0.64 | -0.1
Cc1ccc(C(=O)NC2CCC2)cc1-c1ccc(C(=O)NCC2CC2)cc1 | 5.58 | 4.95 | 2.15 | 4.58 | 8.02 | 1.24 | 1 | -2.9 | 4.65 | 0.98 | 2.7 | 4.64 | 6.65 | 2.06 | 3.83 | 4.44 | 5.62 | 0.92 | 1.77 | 2.02
Fc1ccc(-c2ncn(C3CCNCC3)c2-c2ccnc(Oc3ccc4c(c3)OCO4)n2)cc1 | 7.95 | 4.77 | 3.7 | 7.25 | -0.75 | 3.31 | 5.76 | 2.5 | 12.1 | 1.06 | 3.17 | 6.2 | 10.9 | 0.4 | 2.16 | 2.85 | 3.42 | 3.09 | 3.51 | 1.6
CN(c1ccc(NC(=O)Nc2c(Cl)cccc2Cl)cc1)c1ccnc(Nc2cccc(CS(C)(=O)=O)c2)n1 | -6.03 | 0.57 | 0.37 | 3.9 | 28.8 | 23 | 41.7 | 92.1 | 96.2 | 2.74 | 12.4 | 22.5 | 48.9 | 5.47 | 4.63 | 1.49 | 3.45 | 2.73 | 4.71 | 54.1
NC(=O)Cc1ccccc1Oc1nccc(-c2c(-c3ccc(F)cc3)ncn2C2CCNCC2)n1 | 1.22 | 3.44 | 2.54 | 5.28 | 1.28 | 1.36 | -0.28 | 0.18 | 1.47 | 2.4 | 2.13 | 2.65 | 5.75 | 3.37 | 3.6 | 5.96 | 6.34 | 0.84 | 1.69 | 1.33
COc1cccc(/C=N/Nc2ncnc3c2cnn3-c2cccc(OC)c2)c1 | 11.2 | 5.9 | 5.49 | 7.19 | 7.24 | 1.81 | -0.55 | 1.79 | 6.37 | 2.39 | 7.98 | 4.96 | 6.95 | 2.01 | 1.32 | 6.27 | 3.35 | 1.18 | 1.31 | 0.35
